# Experimental data published in PubChem BioAssay AID1159580 (chemical genetic matrix, 2015).
# Screen size: about 5,500 compounds; about 2,000 (36%) were called active. Inconclusive results (about 18%) are left out. This is one part of the list. Values without a mark were called inactive. Cut-off read from the data, not from the text of the source: active = normalized growth mostly below about 0.91 (no sharp cut-off); inconclusive = no clear call, values can overlap the other calls; inactive = mostly above about 0.92.
# Experiment: chemical genetic growth profiling, strain panel (AID 1159580);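 note: tested at 20 µM; growth read once vehicle control cultures reached saturation at 30 °C; 1 = growth at the plate median or of vehicle wells; lower values mean less growth of the strain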
# Conditions: S. cerevisiae deletion strains, growth OD
compound,measurement,setting,value
O=C(/C=C/c1ccc(O)c(O)c1)OCCc1ccccc1,normalized growth,"locus YAL021C, strain ccr4, stronger effect = lower value",0.937
same,normalized growth,"locus YAL026C, strain drs2, stronger effect = lower value",0.671 (active)
same,normalized growth,"locus YAL030W, strain snc1, stronger effect = lower value",0.889 (active)
same,normalized growth,"locus YAL040C, strain CLN3, stronger effect = lower value",1.08
same,normalized growth,"locus YBL061C, strain skt5, stronger effect = lower value",0.767 (active)
same,normalized growth,"locus YBR009C, strain hhf1, stronger effect = lower value",0.781 (active)
same,normalized growth,"locus YBR023C, strain chs3, stronger effect = lower value",0.774 (active)
same,normalized growth,"locus YBR171W, strain sec66, stronger effect = lower value",0.911
same,normalized growth,"locus YBR231C, strain swc5, stronger effect = lower value",0.587 (active)
same,normalized growth,"locus YBR279W, strain paf1, stronger effect = lower value",0.848 (active)
same,normalized growth,"locus YCL011C, strain gbp2, stronger effect = lower value",0.751 (active)
same,normalized growth,"locus YCL016C, strain dcc1, stronger effect = lower value",0.774 (active)
same,normalized growth,"locus YCL061C, strain MRC1, stronger effect = lower value",0.851 (active)
same,normalized growth,"locus YCL069W, strain vba3, stronger effect = lower value",0.913 (active)
same,normalized growth,"locus YCR088W, strain abp1, stronger effect = lower value",0.841 (active)
same,normalized growth,"locus YDL005C, strain med2, stronger effect = lower value",0.964
same,normalized growth,"locus YDL040C, strain nat1, stronger effect = lower value",0.96
same,normalized growth,"locus YDR001C, strain nth1, stronger effect = lower value",0.933
same,normalized growth,"locus YDR069C, strain doa4, stronger effect = lower value",0.804 (active)
same,normalized growth,"locus YDR137W, strain rgp1, stronger effect = lower value",0.589 (active)
same,normalized growth,"locus YDR159W, strain sac3, stronger effect = lower value",0.916
same,normalized growth,"locus YDR195W, strain ref2",1.19 [resistant] (active)
same,normalized growth,"locus YDR297W, strain sur2, stronger effect = lower value",0.87 (active)
same,normalized growth,"locus YDR334W, strain swr1, stronger effect = lower value",0.641 (active)
same,normalized growth,"locus YDR335W, strain msn5, stronger effect = lower value",0.868 (active)
same,normalized growth,"locus YDR363W, strain ESC2, stronger effect = lower value",0.98
same,normalized growth,"locus YDR392W, strain spt3, stronger effect = lower value",0.116 (active)
same,normalized growth,"locus YEL003W, strain gim4, stronger effect = lower value",0.691 (active)
same,normalized growth,"locus YEL037C, strain rad23, stronger effect = lower value",0.938
same,normalized growth,"locus YEL061C, strain CIN8 (second series), stronger effect = lower value",0.693 (active)
same,normalized growth,"locus YER002W, strain NOP16, stronger effect = lower value",0.896 (active)
same,normalized growth,"locus YER015W, strain faa2, stronger effect = lower value",0.775 (active)
same,normalized growth,"locus YER016W, strain bim1, stronger effect = lower value",0.868 (active)
same,normalized growth,"locus YER111C, strain swi4, stronger effect = lower value",0.808 (active)
same,normalized growth,"locus YER155C, strain BEM2 (second series), stronger effect = lower value",0.463 (active)
same,normalized growth,"locus YFR010W, strain ubp6, stronger effect = lower value",0.906
same,normalized growth,"locus YGL167C, strain pmr1, stronger effect = lower value",0.941
same,normalized growth,"locus YGL173C, strain kem1, stronger effect = lower value",0.796 (active)
same,normalized growth,"locus YGL227W, strain vid30, stronger effect = lower value",0.287 (active)
same,normalized growth,"locus YGL240W, strain doc1, stronger effect = lower value",0.927
same,normalized growth,"locus YGL253W, strain hxk2, stronger effect = lower value",0.749 (active)
same,normalized growth,"locus YGR078C, strain PAC10, stronger effect = lower value",0.881 (active)
same,normalized growth,"locus YGR229C, strain SMI1, stronger effect = lower value",0.357 (active)
same,normalized growth,"locus YHR013C, strain ard1, stronger effect = lower value",0.683 (active)
same,normalized growth,"locus YHR027C, strain rpn1, stronger effect = lower value",0.857 (active)
same,normalized growth,"locus YHR030C, strain SLT2, stronger effect = lower value",0.837 (active)
same,normalized growth,"locus YHR079C, strain IRE1, stronger effect = lower value",0.803 (active)
same,normalized growth,"locus YHR142W, strain chs7, stronger effect = lower value",0.592 (active)
same,normalized growth,"locus YJL092W, strain hpr5, stronger effect = lower value",0.891 (active)
same,normalized growth,"locus YJL095W, strain BCK1 (second series), stronger effect = lower value",0.644 (active)
same,normalized growth,"locus YJL095W, strain BCK1, stronger effect = lower value",0.863 (active)
same,normalized growth,"locus YJL115W, strain asf1, stronger effect = lower value",0.989
same,normalized growth,"locus YJL129C, strain trk1, stronger effect = lower value",0.522 (active)
same,normalized growth,"locus YJL154C, strain vps35, stronger effect = lower value",0.962
same,normalized growth,"locus YJL164C, strain tpk1, stronger effect = lower value",0.766 (active)
same,normalized growth,"locus YJL166W, strain qcr8, stronger effect = lower value",0.807 (active)
same,normalized growth,"locus YJL187C, strain SWE1, stronger effect = lower value",0.851 (active)
same,normalized growth,"locus YJR066W, strain TOR1, stronger effect = lower value",0.742 (active)
same,normalized growth,"locus YJR075W, strain HOC1, stronger effect = lower value",0.858 (active)
same,normalized growth,"locus YKL160W, strain elf1, stronger effect = lower value",0.724 (active)
same,normalized growth,"locus YKR026C, strain gcn3, stronger effect = lower value",0.908 (active)
same,normalized growth,"locus YKR091W, strain srl3, stronger effect = lower value",0.928 (active)
same,normalized growth,"locus YLL001W, strain dnm1, stronger effect = lower value",0.832 (active)
same,normalized growth,"locus YLL026W, stronger effect = lower value",0.896 (active)
same,normalized growth,"locus YLL041C, strain sdh2, stronger effect = lower value",0.898 (active)
same,normalized growth,"locus YLR027C, strain aat2, stronger effect = lower value",0.774 (active)
same,normalized growth,"locus YLR113W, strain HOG1, stronger effect = lower value",0.862
same,normalized growth,"locus YLR221C, strain rsa3, stronger effect = lower value",0.69 (active)
same,normalized growth,"locus YLR258W, strain gsy2, stronger effect = lower value",0.844 (active)
same,normalized growth,"locus YLR262C, strain YPT6 (second series), stronger effect = lower value",0.493 (active)
same,normalized growth,"locus YLR320W, strain mms22, stronger effect = lower value",0.453 (active)
same,normalized growth,"locus YLR342W, strain FKS1, stronger effect = lower value",0.796 (active)
same,normalized growth,"locus YLR357W, strain rsc2, stronger effect = lower value",0.88
same,normalized growth,"locus YLR370C, strain arc18, stronger effect = lower value",0.944
same,normalized growth,"locus YLR384C, strain iki3, stronger effect = lower value",0.972
same,normalized growth,"locus YML120C, strain ndi1, stronger effect = lower value",0.686 (active)
same,normalized growth,"locus YMR058W, strain fet3, stronger effect = lower value",0.494 (active)
same,normalized growth,"locus YMR125W, strain sto1, stronger effect = lower value",0.615 (active)
same,normalized growth,"locus YMR129W, stronger effect = lower value",0.911 (active)
same,normalized growth,"locus YMR205C, strain PFK2, stronger effect = lower value",0.66 (active)
same,normalized growth,"locus YMR231W, strain pep5, stronger effect = lower value",0.759 (active)
same,normalized growth,"locus YNL071W, strain lat1, stronger effect = lower value",0.478 (active)
same,normalized growth,"locus YNL175C, strain NOP13, stronger effect = lower value",0.879 (active)
same,normalized growth,"locus YNL183C, strain NPR1, stronger effect = lower value",0.803 (active)
same,normalized growth,"locus YNL197C, strain WHI3, stronger effect = lower value",0.897
same,normalized growth,"locus YNL209W, strain ssb2, stronger effect = lower value",0.855 (active)
same,normalized growth,"locus YNL224C, strain SQS1, stronger effect = lower value",0.937
same,normalized growth,"locus YNL248C, strain rpa49, stronger effect = lower value",0.769 (active)
same,normalized growth,"locus YNL322C, strain KRE1 (second series), stronger effect = lower value",0.963
same,normalized growth,"locus YNL322C, strain KRE1, stronger effect = lower value",0.881 (active)
same,normalized growth,"locus YNR049C, strain mso1, stronger effect = lower value",0.944
same,normalized growth,"locus YOR001W, strain rrp6, stronger effect = lower value",0.8 (active)
same,normalized growth,"locus YOR070C, strain gyp1, stronger effect = lower value",0.827 (active)
same,normalized growth,"locus YOR080W, strain dia2, stronger effect = lower value",0.961
same,normalized growth,"locus YOR083W, strain WHI5 (second series), stronger effect = lower value",0.751 (active)
same,normalized growth,"locus YOR083W, strain WHI5, stronger effect = lower value",0.81 (active)
same,normalized growth,"locus YOR106W, strain vam3, stronger effect = lower value",0.573 (active)
same,normalized growth,"locus YOR231W, strain MKK1, stronger effect = lower value",0.857 (active)
same,normalized growth,"locus YOR265W, strain rbl2, stronger effect = lower value",0.881 (active)
same,normalized growth,"locus YOR270C, strain vph1, stronger effect = lower value",0.568 (active)
same,normalized growth,"locus YOR290C, strain snf2, stronger effect = lower value",0.748 (active)
same,normalized growth,"locus YPL051W, strain arl3, stronger effect = lower value",0.652 (active)
same,normalized growth,"locus YPL078C, strain atp4, stronger effect = lower value",0.855 (active)
same,normalized growth,"locus YPL106C, strain sse1, stronger effect = lower value",0.882
same,normalized growth,"locus YPL240C, strain hsp82, stronger effect = lower value",0.845 (active)
same,normalized growth,"locus YPL241C, strain CIN2, stronger effect = lower value",0.964
same,normalized growth,"locus YPL256C, strain CLN2, stronger effect = lower value",0.854
